GRIN3A LBD mod: NR3A (human) ligand-binding domain modulation; NR3A LBD differential scanning fluorimetry, Tm shift; 0% = protein alone, 100% = glycine-bound protein; Tm shift relative to glycine control, % at 25 µM; 2.5% of 340,000 active; AID 1259313;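 active = melting temperature shift of at least 10% of the positive control shift, at one fixed dose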
SMARCA2 act: SMARCA2 function activation, primary screen. MG213 cells, MMTV-luciferase reporter, dexamethasone, overnight. activation, % at 9.1 µM. AID 652017. 1% of 370,000 active; in the data active = activation above about 7.8%;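 note: 0% = vehicle wells and 100% = reference activator wells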
NadD block: NadD (S. aureus) enzyme inhibition. purified NadD enzyme, colorimetric absorbance read-out. inhibition, % at 20 µM. 0.78% of 360,000 active. AID 602399; in the data active = inhibition above about 26%
Vif inh: inhibitors of HIV Vif. HEK293T cells, Vif self-association by quenched fluorescence, imaging, 24 h. inhibition, % at 7.49 µM. 0.35% of 340,000 active. AID 602346; in the data active = inhibition above about 50%, passing the limit was not always enough; inconclusive = no clear call, values can overlap the other calls; inactive = below about 31%
esBAF inh: blocks esBAF chromatin remodeling in mouse ES cells. Bmi1-luciferase knock-in reporter, 24 h; 100% = twice the neutral-well signal. reporter increase, % at 12.5 µM. 2% of 350,000 active; in the data active = activation above about 40%; inconclusive = no clear call, values can overlap the other calls;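 note: 0% = median of the plate's neutral control wells and 100% = double that signal; a rise in the Bmi1 reporter signal indicates esBAF inhibition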
SKN-1 inh: C. elegans SKN-1 inhibition. C. elegans VP596 Pgst-4::GFP/RFP ratio, acrylamide-induced, 24 h. 0.49% of 360,000 active. inhibition, % at 21.8 µM;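 active = interference check ratio from 0.5 to 1.5 plus GFP to RFP signal ratio inhibition reaching or exceeding a fixed threshold, cut at about 30% in these data, passing the limit was not always enough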
* hit, by the source's call; ? = inconclusive; . = no result shown. In the library only some 5.2% were active in any assay of this set; here they are far more common.

SMILES | GRIN3A LBD mod | SMARCA2 act | NadD block | Vif inh | esBAF inh | SKN-1 inh
CN(C)C(=O)c1cccc(-c2cccc(-c3nc(C(=O)N4CCCCC4)cc4c3[C@@H](CCO)N([S@](=O)C(C)(C)C)C4)c2)c1 | . | . | . | . | 1 | .
CCOC(=O)c1cnn(-c2nc(-c3ccccc3)cs2)c1C(F)(F)F | -10 | 1 | . | 1 | 28 | .
O=c1ccc(-c2ccc([N+](=O)[O-])cc2)nn1-c1ccccc1 | -2 | 1 | -4 | 19 | -5 | 8
COc1ccc(CNC(=O)C[C@@H]2CC[C@@H]3[C@H](COc4ccc(NC(=O)C(C)C)cc4C(=O)N3C)O2)cc1 | . | . | . | . | 2 | .
O=C1/C(=C\c2ccc(O)c(O)c2)SC(=S)N1Cc1ccccc1 | 29* | -4 | 6 | 0 | -4 | 15
COc1ccccc1Nc1ccc(C(=O)NCc2cccs2)cn1 | -3 | -6 | 0 | 9 | -3 | 12
C/C(=N/OC(=O)c1ccccc1Br)c1ccc(C)cc1 | 1 | 4 | -1 | -2 | 64* | 30
CC(C)Cc1ccc(-c2cc3nc(NCCc4ccc(S(N)(=O)=O)cc4)ccn3n2)cc1 | . | 2 | 23 | . | 92* | -4
CC(C)Cc1cc(C(=O)Nc2ccc(F)cc2F)no1 | 0 | 2 | 3 | 3 | 79* | 12
CC1(C)Nc2ccccc2N(CCC(=O)N2CCOCC2)C1=O | 13* | 0 | 2 | 6 | -6 | -4
COc1ccc(/C=N/Nc2nncc3ccccc23)cc1 | -5 | 8.5* | 1 | -7 | -37 | 14
N/C(=N\OC(=O)Nc1ccccc1)c1ncc([N+](=O)[O-])s1 | 36* | 5 | -4 | 16 | -2 | -3
CC(=O)Nc1ccc(NC(=O)c2cc(-c3ccc(F)cc3C)n[nH]2)cc1 | . | 4 | 4 | -2 | 61* | 23
Cc1c(C(=O)/C=C/c2cccs2)oc2ccc(F)cc12 | -1 | 2 | -3 | . | 63* | 52*
CCOc1ncccc1C(=O)Nc1ccc2c(C)cc(=O)oc2c1 | -1 | -2 | 6 | . | 4 | 0
CC1(C)CC(=O)c2sc(N3CCCCC3)nc2C1 | -1 | 4 | -4 | 6 | 51* | 0
CC(/C=N/NC(=O)c1nnn(-c2nonc2N)c1C(C)C)=C\c1ccccc1 | 27* | 1 | -4 | 3 | 29 | 6
COC(=O)c1ccc(COc2ccccc2/C=N/Nc2cccc(C(=O)O)c2)cc1 | -26 | 1 | 19 | 13 | . | -12
C=CCN(CC=C)CCOc1cccc2ccccc12 | 12* | -3 | -5 | -10 | -1 | 7
CCN(CC)c1ccc(S(=O)(=O)N2CCOCC2)cc1NC(=O)CN1C(=O)NC2(CCCC2)C1=O | -3 | -3 | -4 | . | . | -5
O=C(CC1CCCCC1)NCc1ccccn1 | 0 | 1 | -2 | 4 | -9 | 18
Cn1cnnc1SCc1ccc(C(=O)N=Nc2c(O)n(Cc3ccc(Cl)cc3)c3ccccc23)cc1 | -4 | -2 | 35* | -11 | . | 9
C=CC(C)N1C(=O)S/C(=C\c2ccc(N3CCOCC3)cc2C)C1=O (stereo not given) | -1 | -3 | -12 | -3 | . | -5
COc1ccc(S(=O)(=O)Nc2ccc3c(c2)C(=O)N([C@@H](C)CO)C[C@@H](C)[C@H](CN(C)Cc2ccncc2)O3)cc1 | . | . | . | . | -6 | .
C[C@H](CO)N1C[C@H](C)[C@H](CN(C)C)Oc2cc(-c3ccc(C#N)cc3)ccc2S1(=O)=O | . | . | . | . | -2 | .
SMILES | GRIN3A LBD mod | SMARCA2 act | NadD block | Vif inh | esBAF inh | SKN-1 inh
NC(=O)CC1(CC(=O)O)CCCCC1 | 13* | -4 | 1 | 5 | 4 | -8
O=C(NC(NC(=S)Nc1c(Cl)cccc1Cl)C(Cl)(Cl)Cl)OCc1ccccc1 (stereo not given) | 17* | -3 | 1 | 14 | . | 15
N/C(=N\c1nc2ccccc2o1)NC(=O)c1ccccc1Br | 3 | 0 | 6 | -5 | 80* | -6
C[C@@H]1CN([C@@H](C)CO)C(=O)c2cccc(NC(=O)c3ccncc3)c2O[C@H]1CN(C)S(=O)(=O)c1ccccc1 | . | . | . | . | -3 | .
CN(C)C(=S)N=c1ssc(=S)n1Cc1cccnc1 | 27* | 6 | 2 | 7 | . | 1
O=C(CSc1ccccn1)Nc1ccc2c(c1)OCO2 | 1 | 2 | 1 | -3 | . | 3
C[C@@H]1CN([C@@H](C)CO)C(=O)c2cc(C#CC3CCCCC3)cnc2O[C@H]1CN(C)C(=O)C1CCCCC1 | . | . | . | . | 6 | .
Nc1[nH][nH]c(=O)c1N=Nc1ccccc1 | 1 | 0 | -1 | 15 | 14 | -2
O=C(c1cccnc1)C1Cc2ccccc2C1=O (stereo not given) | -7 | -2 | -4 | -6 | 7 | 36*
COc1ccccc1-c1ccc2c(c1)O[C@@H](CN(C)C(=O)Nc1cccc(F)c1)[C@H](C)CN([C@@H](C)CO)S2(=O)=O | . | . | . | . | 0 | .
C[C@H](CO)N1C[C@H](C)[C@H](CN(C)C(=O)Nc2ccc(F)cc2)Oc2c(NC(=O)c3nc4ccccc4s3)cccc2C1=O | . | . | . | . | 1 | .
O=C(Nc1cccc(Cl)c1)OCc1cn(-c2ccccc2)nn1 | 11* | -2 | 7 | 15 | 4 | 7
NC(=O)c1ccc(N=Nc2c(-c3ccccc3)[nH]n(-c3ccccc3)c2=O)cc1 | . | 4 | . | . | . | .
Cc1cc(CCNC=O)c(C)c2c1oc1ccccc12 | 13* | 4 | -1 | 0 | . | 19
CN1c2ccc(-c3cccc(F)c3)cc2[C@@H]2[C@@H](CCN2C(=O)c2ccccc2F)[C@H]1CO | . | . | . | . | -5 | .
CCCCN1C(=O)/C(=C/C=C2/CC(C)(C)CN2C)SC1=S | -6 | 0 | 3 | . | 93* | -9
CCCC(=O)Nc1ccc2c(c1)OC[C@H](C)N(Cc1ccccc1)C[C@@H](C)[C@H](OC)CN(C)C2=O | . | . | . | . | 3 | .
Cc1ccc(S(=O)(=O)Nc2ccc3c(c2)C(=O)N([C@H](C)CO)C[C@@H](C)[C@@H](CN(C)C(=O)Nc2c(C)noc2C)OCCCC[C@@H](C)O3)cc1 | . | . | . | . | 5 | .
C[C@H](NC(=O)c1nc[nH]c1C(=O)N[C@@H](C)C(=O)OCc1ccccc1)C(=O)OCc1ccccc1 | -24 | 1 | 9 | 68* | 5 | -6
C[C@H]1CN([C@@H](C)CO)S(=O)(=O)c2ccc(-c3ccccc3)cc2O[C@H]1CN(C)CC1CC1 | . | . | . | . | -3 | .
CCCC(C(=O)Nc1ccc(S(=O)(=O)N2CCOCC2)cc1)c1ccccc1 (stereo not given) | -5 | -3 | -6 | -7 | -7 | 37*
O=C(N/N=C/c1cccnc1)c1ccc(NC(=O)c2ccc(Cl)cc2)cc1 | 14* | -2 | -13 | -11 | . | 18
Oc1cc2c(cc1O)[C@H]1c3ccc(O)c(O)c3OC[C@@]1(O)C2 | 1 | -3 | 12 | 16 | 1 | 37*

Compound activity deposited in PubChem by several laboratories.
